Screening results: PubChem BioAssay, Broad Institute
MITF inh: inhibitors of MITF, primary screen, MITF inhibitor project, cell-based, luminescence | inhibition, % (no concentration beside the values) | TRPM1 promoter luciferase, 24 h | actives 0.28% (n = 37,000); in the data active = inhibition above about 85%; inconclusive = no clear call, values can overlap the other calls; inactive = below about 68%;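 note: human melanocyte line stably carrying TRPM1 promoter luciferase reporter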
NOMO-1 viab: NOMO-1 AML cell viability reduction, primary screen, STK33 inhibitor project, CellTiter-Glo luminescence | NOMO-1 AML viability, 72 h | actives 7.5% (n = 37,000) | inhibition, % (concentration not given with the values); in the data active = inhibition above about 80%; inconclusive = no clear call, values can overlap the other calls
Shh pathway inh: Hedgehog pathway signaling inhibitors, primary screen, luminescence, Shh-LIGHT2 cells, Gli-luciferase; Shh-LIGHT2 Gli-luciferase reporter, 30 h; inhibition, % (no concentration beside the values); actives 2.1% (n = 22,000); AID 2313, 2010;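 active = mean inhibition across valid replicates above about 65%, limit read from the data; inconclusive = mean under the limit, yet half or more replicates past it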;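 note: pathway switched on by Shh-conditioned medium diluted 1 in 25 in low serum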
Numbers stand for hits; n = inactive; u = inconclusive; x = no result given; ! = not confirmed by another sample. In the library only some 8.1% were active in any assay of this set; here they are far more common.

SMILES	MITF inh	NOMO-1 viab	Shh pathway inh
C[C@H]1CN([C@@H](C)CO)C(=O)c2cccc(NS(=O)(=O)c3ccc(Cl)cc3)c2O[C@@H]1CN(C)Cc1ccc(-c2ccccc2)cc1	n	n	n
C[C@H]1CN([C@@H](C)CO)C(=O)Cc2cc(NC(=O)CCN3CCOCC3)ccc2O[C@H]1CN(C)S(=O)(=O)c1cn(C)cn1	n	n	n
C[C@H](CO)N1C[C@H](C)[C@@H](CN(C)Cc2ccccc2)Oc2c(NC(=O)Nc3ccc(F)cc3)cccc2C1=O	n	98	n
COc1ccc(S(=O)(=O)Nc2ccc3c(c2)C(=O)N([C@@H](C)CO)C[C@H](C)[C@H](CN(C)Cc2ccc(C(=O)Nc4ccccc4N)cc2)O3)cc1	n	109	x
C[C@@H]1CCCCO[C@@H](CN(C)C(=O)Nc2ccccc2)[C@@H](C)CN([C@H](C)CO)C(=O)c2cc(NC(=O)Nc3ccc(C(F)(F)F)cc3)ccc2O1	n	n	n
C[C@H]1CN([C@@H](C)CO)C(=O)Cc2cc(NC(=O)Nc3ccc(C(F)(F)F)cc3)ccc2O[C@H]1CN(C)Cc1ccc(C(=O)Nc2ccccc2N)cc1	n	127	x
COc1cc(OC)c(C2=NOC(C(=O)Nc3c(C)nn(Cc4ccc(F)cc4)c3C)C2)cc1Cl (centres undefined)	n	n	x
CC(=O)OCOC(=O)CN(CC(=O)OCOC(C)=O)c1ccccc1OCCOc1ccccc1N(CC(=O)OCOC(C)=O)CC(=O)OCOC(C)=O	n	112.7	n
C=CC1(C)C=C2CCC3C(C)(C)C(O[C@@H]4O[C@@H](CO)[C@H](O)[C@H]4O)CCC3(C)C2CC1O[C@@H]1O[C@H](C)[C@H](O)[C@H](O)[C@H]1O (some centres undefined)	n	n	n
COc1ccc(NC(=O)Nc2ccc3c(c2)C(=O)N([C@@H](C)CO)C[C@H](C)[C@H](CN(C)Cc2ccc(C(F)(F)F)cc2)O3)cc1	n	n	n
O=C1NC(=S)N(S(=O)(=O)c2cccc3cccnc23)C1Cc1ccccc1 (centres undefined)	n	n	x
C[C@H]1CC[C@@H]2[C@@H](C(=O)c3c(O)c([C@]4(O)CC[C@@H](O)[C@H]5O[C@H]54)c[nH]c3=O)[C@@H](C)C=C[C@H]2C1	n	121.1	95.9
CCC(Sc1nnnn1-c1ccccc1)C(=O)Nc1ccc([N+](=O)[O-])cc1 (centres undefined)	n	n	x
CC(C)(C)c1ccc(-c2cc3ccccn3c2)cc1	n	103.6	n
CCn1c(SCC(=O)c2cccc([N+](=O)[O-])c2)nnc1-c1ccccc1F	n	n	x
C[C@H]1CN([C@@H](C)CO)C(=O)c2cc(NC(=O)NC3CCCCC3)ccc2O[C@H]1CN(C)Cc1ccccc1	n	n	x
C[C@@H]1CN([C@H](C)CO)C(=O)Cc2cc(NS(=O)(=O)c3ccc(F)cc3)ccc2O[C@H]1CN(C)Cc1ccc(C(F)(F)F)cc1	n	127	n
C[C@@H]1O[C@@H](O[C@H]2[C@H](O[C@H]3CC[C@@]4(C)C(CC[C@]5(C)C4CC=C4C6CC(C)(C)CC[C@]6(C(=O)O[C@@H]6O[C@H](CO[C@@H]7O[C@H](CO)[C@@H](O[C@@H]8O[C@@H](C)[C@H](O)[C@@H](O)[C@H]8O)[C@H](O)[C@H]7O)[C@@H](O)[C@H](O)[C@H]6O)CC[C@]45C)C3(C)C)OC[C@H](O)[C@@H]2O)[C@H](O)[C@H](O)[C@H]1O (some centres undefined)	x	x	n
Cc1onc(-c2ccccc2)c1C(=O)Nc1cccc(S(=O)(=O)N(C)C)c1	n	n	x
CCCc1ccc(Oc2ccc(NC(=O)C3CC3C(=O)O)cn2)c(OC)c1 (centres undefined)	n	n	n
CC(C)N1CC=C2C(C1)C(c1ccccc1)C(C#N)=C(N)C2(C#N)C#N (centres undefined)	n	n	n
C[C@@H]1CN([C@H](C)CO)C(=O)Cc2cc(NC(=O)C3CC3)ccc2O[C@H]1CN(C)C	n	n	n
C[C@@H]1CN([C@H](C)CO)C(=O)c2cccc(NC(=O)Nc3ccc(F)cc3)c2O[C@H]1CN(C)Cc1ccccc1	n	100	n
NC(N)=NS(=O)(=O)c1ccc(N=Cc2ccccc2O)cc1	n	n	n
O=C1C=CC(=C(c2ccc(O)cc2)c2ccc(O)cc2)C=C1	n	108.4	65.6
SMILES	MITF inh	NOMO-1 viab	Shh pathway inh
COc1ccc(NC(=O)Nc2ccc3c(c2)CC(=O)N([C@H](C)CO)C[C@@H](C)[C@@H](CN(C)Cc2ccc(C(=O)Nc4ccccc4N)cc2)O3)cc1	n	90	x
C=C1C[C@@]23CCC4[C@](C)(C(=O)O)CCC[C@@]4(C)[C@]2(O)CCC1C3 (some centres undefined)	n	n	n
COc1ccc(NC(=O)CSc2nccc(C)n2)cc1	n	n	x
CS(=O)(=O)c1sc(NC(=O)Nc2ccc(Cl)cc2)c2c1C=CCC2	n	122	106
O=C(COc1ccc(I)cc1)Nc1cc(C(=O)O)cc(C(=O)O)c1	n	n	x
C=CC(C)(CC/C=C(\C)C(O)CC=C(C)C)OC1OC(CO)C(O)C(O)C1O (centres undefined)	x	x	78.2
COc1ccc(CN(C)C[C@H]2Oc3c(NC(=O)C4CCCCC4)cccc3C(=O)N([C@H](C)CO)C[C@H]2C)cc1	n	n	n
Cc1cc2c(=O)n(Cc3ccco3)c(SCc3cc(=O)[nH][nH]3)nc2s1	n	n	x
COc1ccc(S(=O)(=O)N(C)C[C@H]2Oc3ccc(NC(=O)NC(C)C)cc3C(=O)N([C@@H](C)CO)C[C@H]2C)cc1	n	n	n
C[C@@H]1CN([C@@H](C)CO)C(=O)c2cccc(NC(=O)Nc3ccccc3)c2O[C@@H]1CN(C)Cc1ccccc1	n	n	n
CC(C)NC(=O)Nc1ccc2c(c1)CC(=O)N([C@@H](C)CO)C[C@@H](C)[C@@H](CN(C)Cc1ccc(C(=O)Nc3ccccc3N)cc1)O2	n	107.3	x
C[C@H]1CN([C@@H](C)CO)C(=O)c2cccc(NC(=O)C3CCCCC3)c2O[C@H]1CN(C)Cc1ccc(Cl)c(Cl)c1	n	n	n
Cc1ccc(S(=O)(=O)Nc2cccc3c2O[C@H](CN(C)Cc2ccc(Oc4ccccc4)cc2)[C@@H](C)CN([C@H](C)CO)C3=O)cc1	n	99	n
CC1CC(=O)c2c(ccc3c2C(=O)c2cccc(O)c2C3O)C1 (centres undefined)	n	117.5	n
C[C@H]1CN([C@@H](C)CO)C(=O)c2cccc(NC(=O)CCCCCC(=O)Nc3ccccc3N)c2O[C@H]1CN(C)S(=O)(=O)c1ccc(Cl)cc1	n	115	x
COc1ccc(C)cc1CN1CCC(CNC(=O)Nc2cc(Cl)ccc2C)CC1	n	122	x
C[C@@H]1CN([C@H](C)CO)C(=O)c2cccc(NC(=O)c3nc4ccccc4s3)c2O[C@H]1CN(C)S(=O)(=O)c1ccccc1	n	n	u
Cc1ccc(S(=O)(=O)Nc2ccc3c(c2)CC(=O)N([C@H](C)CO)C[C@H](C)[C@H](CN(C)Cc2ccc(C(F)(F)F)cc2)O3)cc1	n	104.3	n
COc1ccc(CN(C)C[C@@H]2Oc3ccc(NC(=O)CCCCCC(=O)Nc4ccccc4N)cc3CC(=O)N([C@@H](C)CO)C[C@@H]2C)cc1	n	126.8	x
CS(=O)(=O)N(CC(=O)Nc1cccc(Cl)c1Cl)Cc1ccccc1	n	n	x
CCC(=O)OCC(=O)[C@@]1(OC(=O)CC)[C@H](C)CC2C3C([C@@H](O)C[C@@]21C)[C@@]1(C)C=CC(=O)C=C1C[C@H]3Cl (some centres undefined)	n	n	68.2
CC(C)NC(=O)Nc1ccc2c(c1)CC(=O)N([C@H](C)CO)C[C@@H](C)[C@@H](CN(C)Cc1ccc(C(F)(F)F)cc1)O2	n	n	x
COCCNC(=S)N1CCN(Cc2ccco2)CC1	n	n	x
CS(=O)(=O)N(CC(=O)Nc1ccc(F)cc1)c1cccc(Br)c1	n	n	x
N#C/C(=C\Nc1ccc(F)c(Cl)c1)S(=O)(=O)Cc1ccco1	n	n	n
Cc1ccc(S(=O)(=O)N(C)C[C@@H]2Oc3ccc(NC(=O)Nc4cccc5ccccc45)cc3C(=O)N([C@H](C)CO)C[C@@H]2C)cc1	n	n	n
C[C@@H]1CN([C@@H](C)CO)C(=O)c2cccc(NC(=O)c3cnccn3)c2O[C@H]1CN(C)Cc1ccc(C(=O)Nc2ccccc2N)cc1	n	n	x
C[C@H]1CN([C@@H](C)CO)C(=O)c2cccc(NS(=O)(=O)c3ccccc3)c2O[C@H]1CN(C)Cc1ccc(Oc2ccccc2)cc1	n	n	n
